Laboratory results from the supplement of paper PMC11732987, “Enantioselective OTUD7B fragment discovery through chemoproteomics screening and high-throughput optimisation” (Communications Chemistry, 2025).
A number with no mark means an inactive call.

How the values were obtained:
Experiment in all cases: log2 ratio of Biotin-Ahx-Ub-VS probe labelling (fragment/DMSO); higher = less target engagement (more negative = stronger competition), active = hit call of the paper (q ≤ 0.05, log2 ratio ≤ -1)
Settings in all cases: compound concentration: 200 uM; treatment time: 3 h
[1] = target: UniProt O00507
UniProt O00507, sequence (O00507 whole entry, the tested form may be a part): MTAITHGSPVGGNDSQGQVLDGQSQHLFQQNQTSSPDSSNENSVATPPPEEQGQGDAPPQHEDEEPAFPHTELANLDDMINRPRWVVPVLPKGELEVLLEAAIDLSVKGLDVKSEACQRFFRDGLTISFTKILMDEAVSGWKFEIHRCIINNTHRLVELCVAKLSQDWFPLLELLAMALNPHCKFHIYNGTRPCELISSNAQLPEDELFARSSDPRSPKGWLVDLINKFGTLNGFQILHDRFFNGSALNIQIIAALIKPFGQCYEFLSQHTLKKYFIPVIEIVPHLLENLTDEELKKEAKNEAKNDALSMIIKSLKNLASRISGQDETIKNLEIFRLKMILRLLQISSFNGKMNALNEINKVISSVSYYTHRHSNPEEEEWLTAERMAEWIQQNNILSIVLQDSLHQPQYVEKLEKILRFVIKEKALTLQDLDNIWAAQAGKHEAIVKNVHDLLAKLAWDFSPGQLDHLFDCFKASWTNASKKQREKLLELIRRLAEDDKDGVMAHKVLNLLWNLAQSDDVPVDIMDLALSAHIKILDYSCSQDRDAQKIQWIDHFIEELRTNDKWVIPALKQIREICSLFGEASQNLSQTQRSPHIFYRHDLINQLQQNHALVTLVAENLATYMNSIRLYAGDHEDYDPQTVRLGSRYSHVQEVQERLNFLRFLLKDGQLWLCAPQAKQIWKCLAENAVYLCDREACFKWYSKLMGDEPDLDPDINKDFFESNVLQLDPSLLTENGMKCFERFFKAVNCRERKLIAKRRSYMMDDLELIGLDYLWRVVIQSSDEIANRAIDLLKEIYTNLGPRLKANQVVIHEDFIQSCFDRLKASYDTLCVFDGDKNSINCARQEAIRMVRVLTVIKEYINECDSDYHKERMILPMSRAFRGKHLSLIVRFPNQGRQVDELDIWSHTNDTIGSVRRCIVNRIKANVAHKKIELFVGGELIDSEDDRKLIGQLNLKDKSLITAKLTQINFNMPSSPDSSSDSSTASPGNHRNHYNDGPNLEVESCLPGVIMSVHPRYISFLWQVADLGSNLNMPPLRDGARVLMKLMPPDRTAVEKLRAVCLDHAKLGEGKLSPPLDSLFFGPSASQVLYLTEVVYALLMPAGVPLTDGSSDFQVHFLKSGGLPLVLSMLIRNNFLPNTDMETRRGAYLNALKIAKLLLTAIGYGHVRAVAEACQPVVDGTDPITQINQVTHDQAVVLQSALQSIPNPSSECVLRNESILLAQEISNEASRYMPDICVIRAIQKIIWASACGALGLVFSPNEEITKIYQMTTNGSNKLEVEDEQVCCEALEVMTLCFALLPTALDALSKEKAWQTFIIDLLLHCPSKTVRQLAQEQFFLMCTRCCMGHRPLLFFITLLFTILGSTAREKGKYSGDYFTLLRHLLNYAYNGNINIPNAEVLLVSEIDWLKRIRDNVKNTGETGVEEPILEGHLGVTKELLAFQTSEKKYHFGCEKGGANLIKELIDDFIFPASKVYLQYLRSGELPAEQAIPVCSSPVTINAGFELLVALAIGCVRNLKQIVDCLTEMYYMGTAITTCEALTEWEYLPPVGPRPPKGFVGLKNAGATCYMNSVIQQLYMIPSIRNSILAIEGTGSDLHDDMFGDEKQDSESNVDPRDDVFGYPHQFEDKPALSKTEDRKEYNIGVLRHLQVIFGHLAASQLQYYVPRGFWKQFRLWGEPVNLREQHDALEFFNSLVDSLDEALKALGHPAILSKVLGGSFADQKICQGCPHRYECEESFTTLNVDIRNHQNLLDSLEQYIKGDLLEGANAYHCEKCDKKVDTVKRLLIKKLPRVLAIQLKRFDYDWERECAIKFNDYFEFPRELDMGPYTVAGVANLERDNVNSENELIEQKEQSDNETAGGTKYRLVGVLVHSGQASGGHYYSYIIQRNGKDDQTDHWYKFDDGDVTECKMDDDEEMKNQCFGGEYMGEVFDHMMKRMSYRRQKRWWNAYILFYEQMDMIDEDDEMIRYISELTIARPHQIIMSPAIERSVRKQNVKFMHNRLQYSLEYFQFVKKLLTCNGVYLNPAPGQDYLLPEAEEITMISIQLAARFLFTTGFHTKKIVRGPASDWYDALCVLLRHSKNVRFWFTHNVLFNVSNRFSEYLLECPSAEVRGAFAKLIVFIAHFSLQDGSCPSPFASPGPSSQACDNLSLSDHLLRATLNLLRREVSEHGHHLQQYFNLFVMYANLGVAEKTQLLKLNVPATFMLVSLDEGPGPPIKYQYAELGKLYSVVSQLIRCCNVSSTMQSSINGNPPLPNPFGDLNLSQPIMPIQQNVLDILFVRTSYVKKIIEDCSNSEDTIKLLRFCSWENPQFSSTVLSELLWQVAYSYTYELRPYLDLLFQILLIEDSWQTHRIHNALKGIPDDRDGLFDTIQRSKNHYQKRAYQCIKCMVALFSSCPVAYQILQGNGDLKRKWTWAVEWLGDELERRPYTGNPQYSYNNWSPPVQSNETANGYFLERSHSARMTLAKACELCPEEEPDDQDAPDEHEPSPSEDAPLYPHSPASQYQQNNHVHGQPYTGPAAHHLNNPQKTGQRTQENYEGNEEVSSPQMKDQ
Outline: (§1)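 Each value is an average log2 ratio of fragment to vehicle, tested by unpaired t-test. The underlying Spectronaut label-free quantities were global-median-normalised, and only proteins with ≥2 unique peptides were included. Triplicate HEK293T lysate samples (495 µg) were exposed to fragment at 200 µM or vehicle for 3 h, then to Biotin-Ahx-Ub-VS at 0.5 µM final for 1 h, before NeutrAvidin enrichment of labelled DUBs, LysC and trypsin digestion, and diaPASEF LC-MS/MS.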

[2] = target: UniProt P51784
UniProt P51784, sequence (P51784 whole entry): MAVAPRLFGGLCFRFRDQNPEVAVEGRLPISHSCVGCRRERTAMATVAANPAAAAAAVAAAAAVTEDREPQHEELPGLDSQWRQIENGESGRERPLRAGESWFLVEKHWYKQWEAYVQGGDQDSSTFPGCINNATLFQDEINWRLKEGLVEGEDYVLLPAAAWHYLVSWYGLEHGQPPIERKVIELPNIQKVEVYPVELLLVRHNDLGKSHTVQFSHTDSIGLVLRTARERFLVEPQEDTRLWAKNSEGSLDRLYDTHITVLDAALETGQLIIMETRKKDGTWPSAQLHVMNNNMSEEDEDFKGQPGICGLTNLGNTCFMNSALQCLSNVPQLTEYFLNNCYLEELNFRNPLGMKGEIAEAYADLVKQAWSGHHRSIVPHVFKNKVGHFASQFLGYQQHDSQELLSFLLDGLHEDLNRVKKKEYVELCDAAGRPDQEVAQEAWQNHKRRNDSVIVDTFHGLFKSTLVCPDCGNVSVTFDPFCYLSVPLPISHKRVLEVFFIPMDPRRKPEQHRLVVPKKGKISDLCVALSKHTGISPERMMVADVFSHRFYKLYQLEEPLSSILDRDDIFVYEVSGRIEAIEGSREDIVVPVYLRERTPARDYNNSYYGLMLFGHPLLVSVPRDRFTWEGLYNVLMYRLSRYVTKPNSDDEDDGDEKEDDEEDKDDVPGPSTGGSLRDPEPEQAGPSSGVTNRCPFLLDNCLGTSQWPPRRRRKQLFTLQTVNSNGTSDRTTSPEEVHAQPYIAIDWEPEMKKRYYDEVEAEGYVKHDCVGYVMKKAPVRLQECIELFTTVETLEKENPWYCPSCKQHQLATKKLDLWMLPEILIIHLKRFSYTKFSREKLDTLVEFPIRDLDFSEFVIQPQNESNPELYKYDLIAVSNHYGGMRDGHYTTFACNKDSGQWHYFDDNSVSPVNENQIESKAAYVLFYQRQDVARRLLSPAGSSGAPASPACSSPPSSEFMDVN
Outline: as §1

[3] = target: T1, UniProt Q5T2D3
T1 sequence (whole entry): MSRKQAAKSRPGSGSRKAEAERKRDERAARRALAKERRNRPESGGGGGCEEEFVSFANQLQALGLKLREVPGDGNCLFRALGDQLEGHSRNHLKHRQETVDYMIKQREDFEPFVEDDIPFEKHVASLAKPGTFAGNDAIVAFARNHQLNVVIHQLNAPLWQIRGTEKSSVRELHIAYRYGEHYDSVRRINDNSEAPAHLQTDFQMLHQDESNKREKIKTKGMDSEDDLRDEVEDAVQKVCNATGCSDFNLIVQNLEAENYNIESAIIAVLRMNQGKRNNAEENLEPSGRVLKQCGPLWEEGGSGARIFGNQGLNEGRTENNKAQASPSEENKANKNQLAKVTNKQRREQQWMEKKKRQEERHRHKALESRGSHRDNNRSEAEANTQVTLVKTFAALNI
Outline: as §1

[4] = target: T2, UniProt Q8TE49
T2 sequence (whole entry): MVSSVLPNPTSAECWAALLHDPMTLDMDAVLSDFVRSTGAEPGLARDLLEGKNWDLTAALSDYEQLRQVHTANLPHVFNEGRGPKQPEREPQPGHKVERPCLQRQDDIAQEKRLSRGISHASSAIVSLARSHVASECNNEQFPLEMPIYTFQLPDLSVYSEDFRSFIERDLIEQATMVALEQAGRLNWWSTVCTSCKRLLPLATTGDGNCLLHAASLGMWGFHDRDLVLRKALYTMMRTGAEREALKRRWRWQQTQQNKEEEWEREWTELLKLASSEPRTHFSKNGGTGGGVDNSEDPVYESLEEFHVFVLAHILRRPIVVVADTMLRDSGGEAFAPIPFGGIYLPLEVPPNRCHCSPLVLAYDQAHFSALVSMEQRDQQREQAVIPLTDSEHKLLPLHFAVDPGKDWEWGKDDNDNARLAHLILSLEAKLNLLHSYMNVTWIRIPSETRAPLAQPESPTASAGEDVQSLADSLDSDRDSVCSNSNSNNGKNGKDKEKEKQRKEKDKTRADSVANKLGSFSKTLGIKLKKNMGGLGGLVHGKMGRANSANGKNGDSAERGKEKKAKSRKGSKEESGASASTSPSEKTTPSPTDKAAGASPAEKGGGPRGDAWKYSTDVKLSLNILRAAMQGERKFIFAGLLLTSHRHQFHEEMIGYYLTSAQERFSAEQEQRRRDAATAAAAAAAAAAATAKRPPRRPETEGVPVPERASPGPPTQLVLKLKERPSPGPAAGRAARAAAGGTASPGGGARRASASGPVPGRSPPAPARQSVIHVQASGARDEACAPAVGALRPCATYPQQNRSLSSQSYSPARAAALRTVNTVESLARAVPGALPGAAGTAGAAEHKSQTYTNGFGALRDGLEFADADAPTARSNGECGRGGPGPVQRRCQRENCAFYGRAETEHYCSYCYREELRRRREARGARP
Outline: as §1

[5] = target: T3, UniProt Q9P2H5
T3 sequence (whole entry): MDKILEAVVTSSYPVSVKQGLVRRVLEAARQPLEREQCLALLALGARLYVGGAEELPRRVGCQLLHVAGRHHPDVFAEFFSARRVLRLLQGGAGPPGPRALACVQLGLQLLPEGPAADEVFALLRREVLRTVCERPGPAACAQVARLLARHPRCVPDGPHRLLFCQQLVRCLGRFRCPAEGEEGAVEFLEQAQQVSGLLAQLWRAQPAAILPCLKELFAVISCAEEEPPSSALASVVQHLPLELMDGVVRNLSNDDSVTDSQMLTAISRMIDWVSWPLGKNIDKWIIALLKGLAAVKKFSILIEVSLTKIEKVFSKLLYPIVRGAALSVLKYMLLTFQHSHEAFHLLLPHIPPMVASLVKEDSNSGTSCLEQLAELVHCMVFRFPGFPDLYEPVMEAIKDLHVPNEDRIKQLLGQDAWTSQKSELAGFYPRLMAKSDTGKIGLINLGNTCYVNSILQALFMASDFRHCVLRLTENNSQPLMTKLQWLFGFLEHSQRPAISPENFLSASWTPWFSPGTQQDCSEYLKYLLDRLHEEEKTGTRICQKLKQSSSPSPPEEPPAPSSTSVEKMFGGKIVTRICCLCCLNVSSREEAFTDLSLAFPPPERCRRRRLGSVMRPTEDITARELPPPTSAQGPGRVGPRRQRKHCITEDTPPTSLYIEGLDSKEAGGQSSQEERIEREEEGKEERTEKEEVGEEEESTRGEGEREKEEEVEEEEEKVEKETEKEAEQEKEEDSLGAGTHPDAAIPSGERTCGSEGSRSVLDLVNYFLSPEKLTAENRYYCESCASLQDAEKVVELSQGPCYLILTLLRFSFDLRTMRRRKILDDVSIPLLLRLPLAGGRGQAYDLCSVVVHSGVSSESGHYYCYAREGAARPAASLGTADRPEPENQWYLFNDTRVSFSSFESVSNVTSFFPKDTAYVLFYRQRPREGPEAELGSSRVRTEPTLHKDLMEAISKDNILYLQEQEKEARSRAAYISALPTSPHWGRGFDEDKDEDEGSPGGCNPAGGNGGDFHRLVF
Outline: as §1

[6] = target: T4, UniProt Q9UGI0
T4 sequence (whole entry): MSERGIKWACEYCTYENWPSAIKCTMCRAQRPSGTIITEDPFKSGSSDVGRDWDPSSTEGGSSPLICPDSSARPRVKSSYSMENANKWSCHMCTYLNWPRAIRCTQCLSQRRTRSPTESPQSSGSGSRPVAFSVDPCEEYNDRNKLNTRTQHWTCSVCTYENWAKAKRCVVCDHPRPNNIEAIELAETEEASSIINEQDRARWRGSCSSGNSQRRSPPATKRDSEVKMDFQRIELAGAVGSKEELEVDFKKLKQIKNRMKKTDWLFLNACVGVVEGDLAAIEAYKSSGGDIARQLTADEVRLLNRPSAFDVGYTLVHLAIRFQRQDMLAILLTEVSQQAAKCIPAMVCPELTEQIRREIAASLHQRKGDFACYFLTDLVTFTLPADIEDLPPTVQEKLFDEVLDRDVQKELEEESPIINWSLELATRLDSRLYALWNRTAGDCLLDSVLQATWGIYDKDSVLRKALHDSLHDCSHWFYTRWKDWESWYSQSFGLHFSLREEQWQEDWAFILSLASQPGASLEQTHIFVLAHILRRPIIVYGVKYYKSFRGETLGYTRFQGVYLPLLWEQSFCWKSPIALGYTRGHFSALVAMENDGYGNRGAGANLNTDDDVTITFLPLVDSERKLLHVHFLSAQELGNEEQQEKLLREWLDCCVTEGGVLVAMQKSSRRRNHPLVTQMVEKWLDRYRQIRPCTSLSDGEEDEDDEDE
Outline: as §1

[7] = target: T5, YOD1 (UniProt Q5VVQ6)
T5 sequence (whole entry): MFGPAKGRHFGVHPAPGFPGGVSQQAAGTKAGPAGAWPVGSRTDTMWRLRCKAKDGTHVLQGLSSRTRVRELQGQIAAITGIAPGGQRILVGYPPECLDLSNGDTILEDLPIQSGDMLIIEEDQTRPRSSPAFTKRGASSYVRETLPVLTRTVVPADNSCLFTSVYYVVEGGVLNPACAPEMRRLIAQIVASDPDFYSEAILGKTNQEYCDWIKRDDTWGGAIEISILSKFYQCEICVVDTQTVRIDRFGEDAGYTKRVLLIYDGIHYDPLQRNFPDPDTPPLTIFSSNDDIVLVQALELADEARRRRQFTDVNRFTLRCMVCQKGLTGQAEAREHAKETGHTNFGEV
Outline: as §1

Row | SMILES | log2 ratio of Biotin-Ahx-Ub-VS probe labelling [1] | log2 ratio of Biotin-Ahx-Ub-VS probe labelling [2] | log2 ratio of Biotin-Ahx-Ub-VS probe labelling [3] | log2 ratio of Biotin-Ahx-Ub-VS probe labelling [4] | log2 ratio of Biotin-Ahx-Ub-VS probe labelling [5] | log2 ratio of Biotin-Ahx-Ub-VS probe labelling [6] | log2 ratio of Biotin-Ahx-Ub-VS probe labelling [7]
1 | O=C(CCl)NC1(c2ccc3c(c2)OCCO3)CCCC1 | -0.152 | -0.000106 | -0.339 | -0.447 | -0.3 | -0.26 | -0.199
2 | O=C(CCl)NCC(=O)N1CCCC1 | -0.0296 | 0.172 | -0.355 | -0.471 | -0.207 | -0.151 | -0.225
3 | O=C(CCl)N1CCC2(CCC(O)CC2)CC1 | 0.0905 | 0.0738 | -0.238 | -0.64 | -0.118 | -0.316 | 0.0256
4 | COc1ccc(Cl)cc1NC(=O)CCl | -0.985 | -0.276 | -0.485 | -0.837 | -0.335 | -0.741 | -0.669
5 | O=C(CCl)Nc1cccc2ncccc12 | 0.145 | 0.265 | -0.164 | -0.784 | -0.437 | -1.64 (active) | 0.469
6 | Cc1cccc(N(CCC#N)C(=O)CCl)c1C | 0.294 | 0.0536 | -0.0559 | -1.26 (active) | -0.386 | -0.934 | 0.144
7 | Cl.Cn1ncc2c1CCCC2NC(=O)CCl (stereo not drawn) | -0.0339 | -0.154 | -0.121 | -3.69 (active) | -0.276 | 0.0166 | -0.109
8 | Cc1ccc(C(=O)NCCNC(=O)CCl)cc1 | -0.256 | 0.00304 | -0.199 | -0.373 | -0.35 | -0.456 | -0.0895
9 | Cc1cccc(NC(=O)[C@@H]2CCCN2C(=O)CCl)n1 | -0.299 | -0.00908 | -0.366 | -0.721 | -0.312 | -0.3 | -0.432
10 | O=C(CCl)Nc1ccc(Cl)c(F)c1 | -0.588 | -0.219 | -0.339 | -0.571 | -0.0638 | -1.27 (active) | -0.313
11 | Cc1noc(N2CCN(C(=O)CCl)CC2)n1.Cl | 0.416 | 0.139 | -0.466 | -0.674 | -0.642 | -0.369 | 0.313
12 | O=C(CCl)N1CCCCCC1c1ncon1 (stereo not drawn) | -0.0474 | -0.00586 | -0.23 | -0.401 | -0.21 | -0.661 | 0.022
13 | CN(Cc1nc2ccccc2[nH]1)C(=O)CCl.Cl | -0.702 | 0.00766 | -0.19 | -0.268 | 0.121 | -0.937 | 0.0427
14 | CCC1c2ccsc2CCN1C(=O)CCl (stereo not drawn) | -0.266 | -0.306 | -0.0335 | -0.771 | -0.118 | -0.444 | -0.026
15 | O=C(CCl)Nc1ccc(N2CCCC2=O)cc1 | -0.208 | 0.297 | 0.165 | 0.0701 | 0.00543 | -0.752 | 0.137
16 | Cl.O=C(CCl)N1CCC(Cc2nccs2)C1 (stereo not drawn) | -0.185 | 0.0118 | -0.239 | -0.308 | -0.239 | -0.507 | -0.104
17 | C[C@@H](NC(=O)CCl)c1cccc(C#N)c1 | -0.38 | 0.045 | -0.157 | -0.912 | -0.136 | -0.111 | -0.0878
18 | C/C(=C\CNC(=O)CCl)c1cnn(C)c1.Cl | -0.224 | -0.391 | -0.0109 | -0.499 | -0.465 | -0.0207 | -0.155
19 | Cl.O=C(CCl)N1CCn2ncc(O)c2C1 | -0.112 | -0.0869 | -0.448 | -2.17 (active) | -0.541 | -1.92 (active) | -0.272
